Screens as filed in PubChem BioAssay.
Compounds with a hit are over-represented: about 18% of the library has one in this group of screens.
CtBP-E1A inh = qHTS Assay for Inhibitors of the CtBP/E1A Interaction; CtBP / adenovirus E1A interaction (AlphaScreen); AlphaScreen GST-E1A/His-CtBP binding, 1536-well; stronger effect = lower value; activity change, % (no concentration beside the values); actives 0.49% (n = 340,000); in the data active = activity change below about -65%; inconclusive = mostly about -30% to -63%
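Steps: dispense buffer (Tris pH 8.0, NaCl 300 mM, TCEP 1 mM, BSA, Tween 20); add 5X protein mix (GST-E1A, His-CtBP, 125 nM each); pin 23 nL compound; 2 h at 37 °C, dark; add 5X beads (50 ug/mL); 1 h; read.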
Six1-Eya2 blk = qHTS Assay for Inhibitors of the Six1/Eya2 Interaction; Homeobox protein SIX1 (Homo sapiens) + Protein phosphatase EYA2 (Homo sapiens), …; AlphaScreen GST-Six1/His-Eya2 binding, biochemical; stronger effect = lower value; activity change, % (concentration not given with the values); actives 0.56% (n = 360,000); AID 651725, 2012; in the data active = activity change below about -65%; inconclusive = mostly about -30% to -63%
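AlphaScreen with GST-Six1 and His-Eya2 (5X mix: 250 nM and 500 nM), glutathione donor and nickel acceptor beads; buffer 50 mM Tris pH 8.0, 300 mM NaCl, 1 mM TCEP; 1 h at 37 C in the dark.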
IL1B secr inh = qHTS for Inhibitors of Inflammasome Signaling: IL-1-beta AlphaLISA Primary Screen; activity change, % at 57.5 µM; actives 4.7% (n = 360,000); THP-1 LPS/ATP IL-1B secretion, AlphaLISA, 16 h; stronger effect = lower value; in the data active = activity change below about -50%; inconclusive = mostly about -30% to -49%
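Secreted IL-1B measured by AlphaLISA bead assay after 16 h compound exposure of THP-1 cells; compounds (final up to 57.5 uM) added 1 h before LPS (250 ng/mL) and ATP (1.25 mM) stimulation; lower signal means less secretion.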
TDP1 block = qHTS Assay for Inhibitors of Tyrosyl-DNA Phosphodiesterase (TDP1) | recombinant TDP1, AlphaScreen DNA substrate cleavage | actives 0.28% (n = 350,000) | Tyrosyl-DNA phosphodiesterase 1 (Homo sapiens), Q9NUW8 | Potency, µM (titrated, usually from 130 µM), for the others: top-dose activity change, negative = inhibition, usual class: inhibitors | AID 485290, 2010; note: potency is the fitted concentration of half-maximal effect; nearly all actives have a fitted effect of over 40% in size
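Recombinant human Tdp1 (E. coli-expressed, 1 nM final) preincubated with compounds 15 min at room temperature, then 5'-biotin/3'-phosphotyrosine-FITC DNA substrate (15 nM final) added for 5 min. AlphaScreen beads (10 ug/ml final) added 10 min; cleavage lowers signal.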
TDP1 cell noCPT = qHTS for Inhibitors of human tyrosyl-DNA phosphodiesterase 1 (TDP1): qHTS in cells in absence of CPT; AID 686978, 2013; DT40 Tdp1-/- hTDP1 cells, no CPT, ATP luminescence, 48 h; actives 15% (n = 420,000); Potency, µM (highest dose often 46.2 µM), for the others: at the top dose activity change, negative = growth inhibition, actives largely listed as inhibitors; note: potency is the fitted concentration of half-maximal effect; nearly all actives have a fitted effect of over 55% in size
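Compound effects on proliferation are scored in DT40 Tdp1-/-;hTDP1 cells in the absence of CPT. ATP levels (CellTiter-Glo luminescence) are recorded after a ≥48 hr, 37 °C incubation.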
TDP1 cell CPT = qHTS for Inhibitors of human tyrosyl-DNA phosphodiesterase 1 (TDP1): qHTS in cells in presence of CPT; chicken DT40 Tdp1-/-;hTDP1 cells + 20 nM CPT, ATP luminescence, 48 h; Potency, µM (doses to about 46.2 µM), for inactives: at the highest dose activity change, negative = growth inhibition, usual class: inhibitors; actives 12% (n = 420,000); note: potency is the fitted concentration of half-maximal effect; nearly all actives have a fitted effect of over 55% in size
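Cell growth measured by CellTiter-Glo luminescence after a minimum 48 h, 37 C compound exposure with 20 nM CPT in Tdp1-knockout DT40 cells stably expressing hTDP1, seeded 400/well; qHTS titration format.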
Numbers without * were called inactive; ? = inconclusive; . = not tested or not shown; [ ] = remark or other dose. Unless noted, calls come from the whole dose curve; as a rule, active = well fitted curve in the direction sought with a large enough effect; inconclusive = small, poorly fitted or top-dose-only effect, or another doubt; inactive = no such curve, though single readings can be large; an effect the other way counts as inactive or inconclusive. % is set by controls: 0 for no effect and ±100 for the full control effect.

SMILES	CtBP-E1A inh	Six1-Eya2 blk	IL1B secr inh	TDP1 block	TDP1 cell noCPT	TDP1 cell CPT
Cc1nc2cc(-c3cccc(F)c3)nn2c(C)c1CCC(=O)N1CCC2(CC1)OCCO2	-1	0	0	2%	?	16µM*
c1ccc2sc(C3(N4CCCC4)CCCCC3)cc2c1	.	.	.	9%	21µM*	?
COc1ccc2c(c1)[nH]c1c(C)nccc12	-4	3	-72*	-1%	20µM*	13µM*
O=[N+]([O-])c1ccc(-[n+]2c(-c3ccccc3)cc(-c3ccccc3)cc2-c2ccccc2)cc1	.	-2	-3	.	21µM*	?
COc1ccccc1N1CCN(Cc2cnc(-c3ccccc3)[nH]2)CC1	-5	-5	.	5%	?	-23%
COc1ccc(NC(=O)c2sc3nc4c(cc3c2N)N2CCC4CC2)cc1OC	.	.	.	9%	26µM*	?
COc1ccccc1N1CCN(Cc2ccccc2F)CC1	11	-3	10	0%	-12%	-11%
O=C(Nc1ccccc1)OC1CN=C(N[N+](=O)[O-])NC1 (centres undefined)	11	8	6	5%	-2%	-20%
Nc1cccc2c(N)cccc12	.	.	.	18%	24µM*	22µM*
CCCCCn1c(=O)c(C(=O)Nc2ccccc2Cl)c(O)c2ccccc21	.	3	37	.	5.2µM*	5.2µM*
O=c1[nH]c(=O)n(-c2ccc(Br)cc2)c(O)c1C=NCCN1CCCCC1	-19	5	4	.	2%	24%
C[N+]1([O-])[C@@H]2CC(OC(=O)[C@@H](CO)c3ccccc3)C[C@@H]1[C@H]1O[C@H]12 (some centres undefined)	.	.	.	0%	.	.
ClC(Cl)(Cl)Cl	.	.	.	8%	-6%	-2%
CC[C@H](C)[C@H](NC(=O)[C@@H]1CCCN1C(=O)[C@H](CCC(=O)O)NC(=O)[C@@H](NC(=O)[C@H](Cc1ccccc1)NC(=O)[C@@H]1CCCN1C(=O)[C@@H](N)Cc1ccc(O)cc1)C(C)C)C(=O)O	.	.	.	7%	5%[4.12 µM]	-1%[4.12 µM]
CCOc1cccc(CNCCc2c(C)[nH]c3ccc(OC(F)(F)F)cc23)c1O	.	-21	-98*	.	2.1µM*	2.9µM*
C[C@H](CCC(=O)O)[C@H]1CC[C@@H]2[C@H]3[C@@H](CC[C@@]21C)[C@]1(C)CC[C@H](O)C[C@@H]1C[C@@H]3O	.	.	.	7%[56.1 µM]	.	.
CC1CC[C@@]2(OC1)O[C@@H]1[C@@H](O)[C@H]3C4CC[C@H]5C[C@@H](O[C@@H]6O[C@H](CO)[C@H](O[C@@H]7O[C@H](CO)[C@@H](O)[C@H](O[C@@H]8OC[C@@H](O)[C@H](O)[C@H]8O)[C@H]7O[C@@H]7O[C@H](CO)[C@@H](O)[C@H](O[C@@H]8O[C@H](CO)[C@@H](O)[C@H](O)[C@H]8O)[C@H]7O)[C@H](O)[C@H]6O)[C@H](O)C[C@]5(C)C4CC[C@]3(C)[C@H]1[C@@H]2C (some centres undefined)	.	.	.	16%[56.1 µM]	6.7µM*	5.3µM*
O=C1NC(=O)N(CCc2ccc(F)cc2)C(=O)/C1=C/c1cccs1	6	6	-97*	0%	16µM*	16µM*
c1cc2c(cc1[C@H]1OC[C@H]3[C@@H]1CO[C@H]3c1ccc3c(c1)OCO3)OCO2	0	-1	-21	-2%	?	?
CC(=O)[C@H]1CC[C@H]2[C@@H]3CCC4=CC(=O)CC[C@]4(C)[C@H]3CC[C@]12C	5	-6	?	8%	18µM*	27µM*
CC(C)[C@H]1C(=O)N2CCC[C@H]2[C@]2(O)O[C@](NC(=O)[C@@H]3C=C4c5cccc6[nH]cc(c56)C[C@H]4N(C)C3)(C(C)C)C(=O)N12	?	-3	-11	9%	5.8µM*	?
C[C@]12C=CC(=O)C=C1CC[C@@H]1C2CC[C@]2(C)OC(=O)CCC12 (some centres undefined)	-2	-2	12	7%	-5%	1%
CCOc1cc2c(cc1OCC)-n1cccc1C(c1cc(C)c(OC)cc1C)NC2 (centres undefined)	.	?	-16	.	7.3µM*	10µM*
C=Cn1ccnc1P(=S)(c1c(C)nn(-c2ccccc2)c1C)c1nccn1C=C	14	-4	-3	5%	?	-13%
